Data from PubChem BioAssay (EPA / NIEHS).
Results filed as inconclusive are left out. Some structures have more than one record in an assay (separate samples or runs), and their calls can disagree. Active and inactive are the calls of the source. How the source made its calls, unless noted: active means hit-call score of the fitted dose curve at least 0.9, where 1 is the maximum; inactive means score below 0.9.

What was measured:
[1] = read-out: Tissue Factor, F3 (gene 2152); test: BSK_LPS_TissueFactor: BioMAP Diversity Plus: LPS Assay for Tissue Factor Biomarker Activity (AID 2283084); details: primary human HUVEC with PBMC; actives raise or lower the signal
How it was run: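 Read-out: CD142 ELISA, 24 h. System: LPS-driven human endothelial/PBMC co-culture. Analysis: up- or down-signal fitted against DMSO.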

[2] = read-out: Tumor necrosis factor (Homo sapiens) (UniProt P01375); test: BSK_LPS_TNFa: BioMAP Diversity Plus: LPS Assay for Tumour Necrosis Factor alpha (TNFa) Biomarker Activity (AID 2283085); details: primary human HUVEC with PBMC; actives raise or lower the signal
How it was run: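 Primary human vascular co-culture of HUVEC and PBMC; TNFa ELISA 24 h after treatment, analysed as increase or decrease relative to DMSO control.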

[3] = read-out: Vascular cell adhesion molecule 1 (VCAM1), VCAM1 (gene 7412); test: BSK_LPS_VCAM1: BioMAP Diversity Plus: LPS Assay for Vascular cell adhesion molecule 1 (VCAM1) Biomarker Activity (AID 2283086); details: primary human HUVEC with PBMC; actives raise or lower the signal
How it was run: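 Primary human vascular co-culture (umbilical vein endothelium plus PBMC) stimulated with LPS received chemical; 24 h later VCAM-1 was read by ELISA. Overt cytotoxicity was assessed by sulforhodamine B staining of parallel cultures at the same time point.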

CD38, CD38 (gene 952) = test: BSK_SAg_CD38: BioMAP Diversity Plus: SAg Assay for CD38 Biomarker Activity (AID 2283087); details: primary human HUVEC with PBMC; actives raise or lower the signal
How it was run: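 Fluorescence ELISA of cell-surface CD38 served as the read-out, with either increase or decrease fitted against DMSO controls. Cells were a human umbilical vein endothelium plus PBMC co-culture under SEB/TSST-1 stimulation, measured 24 h after dosing.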

CD40, CD40 (gene 958) = test: BSK_SAg_CD40: BioMAP Diversity Plus: SAg Assay for CD40 Biomarker Activity (AID 2283088); details: primary human HUVEC with PBMC; actives raise or lower the signal
How it was run: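 Endpoint derived by fitting increases or decreases versus DMSO controls. CD40 is detected by fluorescence ELISA in a human vascular co-culture of endothelium and PBMC at 24 h.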

[4] = read-out: Monocyte Chemoattractant Protein-1 (MCP1), CCL2 (gene 6347); test: BSK_SAg_MCP1: BioMAP Diversity Plus: SAg Assay for Monocyte Chemoattractant Protein-1 (MCP1) Biomarker Activity (AID 2283090); details: primary human HUVEC with PBMC; actives raise or lower the signal
How it was run: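 MCP-1 levels in the endothelial–PBMC SAg co-culture were quantified by ELISA at 24 h post-dosing; both increases and decreases versus DMSO scored. Cytotoxicity monitored by SRB total protein in parallel cultures.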

[5] = read-out: E-selectin (Homo sapiens) (UniProt P16581); test: BSK_SAg_Eselectin: BioMAP Diversity Plus: SAg Assay for Eselectin Biomarker Activity (AID 2283091); details: primary human HUVEC with PBMC; actives raise or lower the signal
How it was run: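 Endpoint values derive from bidirectional fitting relative to DMSO, using ELISA-measured E-selectin in a human vascular co-culture (umbilical vein endothelium plus PBMC) sampled 24 h after dosing.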

[6] = read-out: Monokine induced gamma interferon (MIG), CXCL9 (gene 4283); test: BSK_SAg_MIG: BioMAP Diversity Plus: SAg Assay for Monokine induced gamma interferon (MIG) Biomarker Activity (AID 2283092); details: primary human HUVEC with PBMC; actives raise or lower the signal
How it was run: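 Values reflect bidirectional fitting of ELISA-measured MIG against DMSO vehicle, taken 24 h after dosing of a co-culture of human umbilical vein endothelial cells and peripheral blood mononuclear cells.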

[7] = BSK_SAg_PBMCCytotoxicity: PBMC Cytotoxicity Assessment in the BioMAP Diversity Plus: SAg Assay (AID 2283093); details: primary human HUVEC with PBMC;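 further: PBMC viability measured as Alamar Blue reduction fluorescence at 546/580 nm; fitted both ways against DMSO so a hit may be loss or gain of signal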;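 on AC50: PBMC superantigen activated with SEB plus TSST-1 one hour after compound addition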
How it was run: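 Human umbilical vein endothelial cells co-cultured with PBMC; PBMC (75,000/well) pre-treated with compound 1 h, then activated with SEB and TSST-1 (20 ng/mL final each) for 90 h. Alamar Blue added 6 h, fluorescence 546/580 nm; bidirectional fit versus DMSO.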

[8] = read-out: Interleukin-8 (IL8), CXCL8 (gene 3576); test: BSK_SAg_IL8: BioMAP Diversity Plus: SAg Assay for Interleukin-8 (IL8) Biomarker Activity (AID 2283094); details: primary human HUVEC with PBMC; actives raise or lower the signal
How it was run: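 In this co-culture of human umbilical vein endothelium with peripheral blood mononuclear cells, IL-8 is assayed by ELISA at 24 h. DMSO serves as baseline for bidirectional curve fitting.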

[9] = BSK_SAg_Proliferation: Cell Proliferation Assessment in the BioMAP Diversity Plus: SAg Assay (AID 2283095); details: primary human HUVEC with PBMC;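 further: relative cell number as total protein by SRB absorbance in sub-confluent culture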
How it was run: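 Readout is SRB-stained protein (560 nm) in a primary human HUVEC and PBMC co-culture; sub-confluent cultures are read at 96 h. Activity is fitted bidirectionally using DMSO as baseline.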

[10] = BSK_SAg_SRB: Viability Assessment in the BioMAP Diversity Plus: SAg Assay (AID 2283096); details: primary human HUVEC with PBMC;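 further: cells read one day after compound addition; hits may be either gain or loss of signal compared with DMSO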
How it was run: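 Endothelial/PBMC primary human co-culture; compound 24 h; fix 10% TCA, stain 0.1% SRB, A560; protein content as cytotoxicity proxy; bidirectional curve fit, DMSO = baseline.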

[11] = target: human CYP1A1, CYP1A1 (gene 1543) (UniProt P04798); test: NVS_ADME_hCYP1A1: NovaScreen (NVS) CYP450-related Enzyme Activity (ADME) Assay for human CYP1A1 (AID 2283100; active means hit-call score of the fitted dose curve at least 0.9, where 1 is the maximum)
How it was run: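 Inhibition of recombinant CYP1A1 turnover was assessed fluorometrically in a biochemical format 1 h after compound exposure. Testing began at 10 uM in duplicate and progressed to concentration series reaching 20 uM, with on-plate positive and negative controls.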

[12] = target: human CYP2D6, CYP2D6 (gene 1565) (UniProt P10635); test: NVS_ADME_hCYP2D6: NovaScreen (NVS) CYP450-related Enzyme Activity (ADME) Assay for human CYP2D6 (AID 2283107; active means hit-call score of the fitted dose curve at least 0.9, where 1 is the maximum)
How it was run: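 Biochemical fluorescence assay, insect-cell-derived enzyme. Read at 1 h; inhibition taken from loss of signal against acetonitrile. Screened at 10 uM in duplicate, with concentration series for actives.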

[13] = target: Cytochrome P450 3A4 (Homo sapiens) (UniProt P08684); test: NVS_ADME_hCYP3A4: NovaScreen (NVS) CYP450-related Enzyme Activity (ADME) Assay for human CYP3A4 (AID 2283110; active means hit-call score of the fitted dose curve at least 0.9, where 1 is the maximum)
How it was run: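 Cell-free assay using insect-cell-expressed human CYP3A4 with a fluorogenic substrate; fluorescence intensity was read 0.33 hour after dosing. Loss of signal relative to acetonitrile vehicle indicated inhibition. Primary single-concentration screen at 10 uM, in duplicate, then concentration series.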

CD69, CD69 (gene 969) = test: BSK_SAg_CD69: BioMAP Diversity Plus: SAg Assay for CD69 Biomarker Activity (AID 2283089); details: primary human HUVEC with PBMC; actives raise or lower the signal
How it was run: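 Values derive from bidirectional fitting relative to DMSO vehicle. Cells: umbilical vein endothelium plus peripheral blood mononuclear cells, treated 24 h before fluorescent ELISA for CD69.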

[14] = target: human CYP19A1, CYP19A1 (gene 1588) (UniProt P11511); test: NVS_ADME_hCYP19A1: NovaScreen (NVS) CYP450-related Enzyme Activity (ADME) Assay for human CYP19A1 (AID 2283098; active means hit-call score of the fitted dose curve at least 0.9, where 1 is the maximum;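 on AC50: potency for inhibitors seen as loss of fluorescent enzyme signal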)
How it was run: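 Cell-free enzyme assay with recombinant protein and a specific fluorogenic substrate, read by fluorescence intensity 0.5 h after dosing. Primary screen ran in duplicate at 10 uM; actives were retested in concentration series. Loss of signal versus acetonitrile baseline.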

[15] = target: human CYP2A6, CYP2A6 (gene 1548) (UniProt P11509); test: NVS_ADME_hCYP2A6: NovaScreen (NVS) CYP450-related Enzyme Activity (ADME) Assay for human CYP2A6 (AID 2283099; active means hit-call score of the fitted dose curve at least 0.9, where 1 is the maximum)
How it was run: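 Loss of fluorescence signal relative to acetonitrile vehicle reported CYP2A6 inhibition in a cell-free system using insect-cell-derived enzyme. Readings were taken at 0.5 h; top concentration in follow-up dose series was 20 uM.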

[16] = target: human CYP1A2, CYP1A2 (gene 1544) (UniProt P05177); test: NVS_ADME_hCYP1A2: NovaScreen (NVS) CYP450-related Enzyme Activity (ADME) Assay for human CYP1A2 (AID 2283102; active means hit-call score of the fitted dose curve at least 0.9, where 1 is the maximum;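 further: fluorescence from turnover of a fluorogenic substrate by recombinant insect-cell CYP1A2; potency for inhibition since loss of fluorescence marks reduced CYP1A2 activity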)
How it was run: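 Inhibition scored as decrease in fluorescent product versus acetonitrile negative control. Enzyme: insect-cell recombinant human CYP1A2, substrate-specific, cell-free. Reading at 0.5 h; 10 uM duplicate initial screen with positive and negative controls on every plate.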

Measured: AC50

Tumor necrosis factor (Homo sapiens), sequence (P01375 whole entry, looked up): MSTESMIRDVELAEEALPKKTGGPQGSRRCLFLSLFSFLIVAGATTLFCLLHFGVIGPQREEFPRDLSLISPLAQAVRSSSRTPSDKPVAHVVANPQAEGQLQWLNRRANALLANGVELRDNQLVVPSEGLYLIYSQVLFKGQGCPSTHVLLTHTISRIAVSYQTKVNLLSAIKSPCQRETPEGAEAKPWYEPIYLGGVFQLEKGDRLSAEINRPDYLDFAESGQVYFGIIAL
Cytochrome P450 3A4 (Homo sapiens), sequence (P08684 whole entry, looked up): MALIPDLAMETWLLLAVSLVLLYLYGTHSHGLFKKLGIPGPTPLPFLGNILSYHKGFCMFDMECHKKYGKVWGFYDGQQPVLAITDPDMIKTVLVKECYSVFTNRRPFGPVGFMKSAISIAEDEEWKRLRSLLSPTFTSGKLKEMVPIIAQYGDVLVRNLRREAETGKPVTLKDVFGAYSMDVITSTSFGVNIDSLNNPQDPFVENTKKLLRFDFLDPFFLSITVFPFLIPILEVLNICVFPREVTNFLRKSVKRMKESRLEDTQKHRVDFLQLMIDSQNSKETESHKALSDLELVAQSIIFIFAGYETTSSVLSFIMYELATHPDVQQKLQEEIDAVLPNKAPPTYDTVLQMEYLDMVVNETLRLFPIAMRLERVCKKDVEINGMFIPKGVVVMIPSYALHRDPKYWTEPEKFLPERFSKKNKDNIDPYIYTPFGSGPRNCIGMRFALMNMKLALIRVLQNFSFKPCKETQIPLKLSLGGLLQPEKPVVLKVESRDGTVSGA
E-selectin (Homo sapiens), sequence (P16581 whole entry, looked up): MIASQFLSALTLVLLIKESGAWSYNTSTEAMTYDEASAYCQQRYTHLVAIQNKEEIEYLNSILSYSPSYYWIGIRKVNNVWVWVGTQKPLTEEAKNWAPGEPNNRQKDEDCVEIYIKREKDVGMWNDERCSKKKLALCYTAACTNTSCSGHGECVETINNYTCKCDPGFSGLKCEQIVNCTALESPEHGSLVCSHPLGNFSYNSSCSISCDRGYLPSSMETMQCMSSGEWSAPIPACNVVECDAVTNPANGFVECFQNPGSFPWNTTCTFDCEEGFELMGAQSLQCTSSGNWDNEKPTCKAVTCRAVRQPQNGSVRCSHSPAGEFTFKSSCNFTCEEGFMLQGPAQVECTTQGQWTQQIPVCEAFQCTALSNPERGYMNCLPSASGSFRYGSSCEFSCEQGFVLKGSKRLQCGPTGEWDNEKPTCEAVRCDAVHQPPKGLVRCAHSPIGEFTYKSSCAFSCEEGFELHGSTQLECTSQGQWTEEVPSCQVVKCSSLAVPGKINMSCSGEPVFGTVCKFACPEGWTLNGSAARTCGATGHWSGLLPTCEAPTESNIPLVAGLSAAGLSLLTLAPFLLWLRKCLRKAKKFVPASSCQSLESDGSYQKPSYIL
human CYP19A1, CYP19A1 (gene 1588), sequence (P11511 whole entry, looked up): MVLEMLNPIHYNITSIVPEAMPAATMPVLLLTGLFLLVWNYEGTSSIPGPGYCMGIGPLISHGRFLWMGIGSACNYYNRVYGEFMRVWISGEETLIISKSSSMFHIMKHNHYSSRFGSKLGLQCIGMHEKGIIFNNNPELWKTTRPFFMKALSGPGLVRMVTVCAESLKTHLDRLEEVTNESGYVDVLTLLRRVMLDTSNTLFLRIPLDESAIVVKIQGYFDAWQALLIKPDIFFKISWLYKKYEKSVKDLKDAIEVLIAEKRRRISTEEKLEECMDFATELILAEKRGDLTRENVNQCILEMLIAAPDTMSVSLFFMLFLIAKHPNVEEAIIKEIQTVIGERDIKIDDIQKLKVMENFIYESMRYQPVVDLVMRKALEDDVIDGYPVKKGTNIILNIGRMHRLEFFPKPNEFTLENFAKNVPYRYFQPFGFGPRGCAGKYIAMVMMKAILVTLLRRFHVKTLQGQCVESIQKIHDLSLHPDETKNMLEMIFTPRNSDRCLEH
human CYP1A1, CYP1A1 (gene 1543), sequence (P04798 whole entry, looked up): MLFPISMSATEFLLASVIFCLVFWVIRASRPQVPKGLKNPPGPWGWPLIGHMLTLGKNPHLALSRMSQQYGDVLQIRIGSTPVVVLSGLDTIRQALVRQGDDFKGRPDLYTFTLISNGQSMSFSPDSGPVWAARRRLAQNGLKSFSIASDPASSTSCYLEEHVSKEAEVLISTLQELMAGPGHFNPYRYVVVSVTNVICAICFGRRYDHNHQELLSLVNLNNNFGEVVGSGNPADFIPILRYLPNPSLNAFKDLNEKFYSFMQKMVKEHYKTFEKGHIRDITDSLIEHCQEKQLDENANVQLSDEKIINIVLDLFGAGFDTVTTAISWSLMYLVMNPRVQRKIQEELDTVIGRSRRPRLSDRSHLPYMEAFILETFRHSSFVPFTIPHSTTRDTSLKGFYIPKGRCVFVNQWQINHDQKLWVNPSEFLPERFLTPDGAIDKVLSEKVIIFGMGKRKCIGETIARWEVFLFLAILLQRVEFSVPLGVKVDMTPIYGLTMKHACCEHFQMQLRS
human CYP1A2, CYP1A2 (gene 1544), sequence (P05177 whole entry, looked up): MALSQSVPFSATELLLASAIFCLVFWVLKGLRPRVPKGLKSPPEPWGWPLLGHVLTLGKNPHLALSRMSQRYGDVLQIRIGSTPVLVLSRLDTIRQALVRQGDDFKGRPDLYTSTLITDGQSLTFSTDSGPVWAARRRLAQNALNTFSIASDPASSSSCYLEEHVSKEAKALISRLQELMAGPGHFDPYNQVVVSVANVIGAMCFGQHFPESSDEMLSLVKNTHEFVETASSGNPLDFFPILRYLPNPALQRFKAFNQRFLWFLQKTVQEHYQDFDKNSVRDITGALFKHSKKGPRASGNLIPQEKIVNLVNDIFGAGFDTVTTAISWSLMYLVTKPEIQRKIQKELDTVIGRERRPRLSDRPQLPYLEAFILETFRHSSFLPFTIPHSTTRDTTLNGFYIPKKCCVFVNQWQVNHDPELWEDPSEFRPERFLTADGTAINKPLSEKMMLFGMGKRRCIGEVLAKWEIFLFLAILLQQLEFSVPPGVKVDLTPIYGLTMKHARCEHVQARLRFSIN
human CYP2D6, CYP2D6 (gene 1565), sequence (P10635 whole entry, looked up): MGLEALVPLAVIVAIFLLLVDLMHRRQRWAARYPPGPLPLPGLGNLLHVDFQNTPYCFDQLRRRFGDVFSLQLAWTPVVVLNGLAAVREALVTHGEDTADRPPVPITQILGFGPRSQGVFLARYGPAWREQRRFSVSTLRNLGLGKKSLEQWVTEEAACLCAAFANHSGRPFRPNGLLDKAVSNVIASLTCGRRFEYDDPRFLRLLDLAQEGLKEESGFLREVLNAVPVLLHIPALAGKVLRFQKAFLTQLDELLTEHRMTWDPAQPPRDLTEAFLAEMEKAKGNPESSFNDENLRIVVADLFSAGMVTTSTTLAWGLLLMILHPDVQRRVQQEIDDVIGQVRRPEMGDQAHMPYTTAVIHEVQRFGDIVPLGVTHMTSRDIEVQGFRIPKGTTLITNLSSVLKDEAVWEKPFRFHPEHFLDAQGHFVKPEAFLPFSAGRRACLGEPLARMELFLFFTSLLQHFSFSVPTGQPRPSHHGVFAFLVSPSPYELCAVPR
human CYP2A6, CYP2A6 (gene 1548), sequence (P11509 whole entry, looked up): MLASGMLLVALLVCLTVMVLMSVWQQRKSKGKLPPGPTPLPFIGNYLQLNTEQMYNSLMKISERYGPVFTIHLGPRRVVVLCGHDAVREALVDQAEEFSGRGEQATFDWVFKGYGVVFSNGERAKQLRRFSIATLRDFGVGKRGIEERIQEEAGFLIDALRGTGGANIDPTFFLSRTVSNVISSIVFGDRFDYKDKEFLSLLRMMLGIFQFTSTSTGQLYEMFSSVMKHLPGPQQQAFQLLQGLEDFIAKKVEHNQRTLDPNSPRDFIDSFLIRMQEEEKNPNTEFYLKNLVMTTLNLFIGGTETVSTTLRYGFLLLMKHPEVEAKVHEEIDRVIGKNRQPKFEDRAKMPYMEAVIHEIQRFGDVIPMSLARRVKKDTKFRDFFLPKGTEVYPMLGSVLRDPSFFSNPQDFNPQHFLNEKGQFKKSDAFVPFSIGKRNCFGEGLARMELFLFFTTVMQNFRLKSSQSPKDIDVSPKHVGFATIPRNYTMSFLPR

O=C(O)c1ccccc1C(=O)OCc1ccccc1
not listed: [11] | [12] | [13] | CD69, CD69 (gene 969) | [14] | [15] | [16]
inactive: all other assays above

O=C1c2ccccc2C(=O)N1CCc1noc(-c2ccc(CN3CCCCCC3)s2)n1
active: [5] 16.9 µM | [11] 4.62 µM | [12] 6.57 µM
not listed: CD69, CD69 (gene 969) | [14] | [15] | [16]
inactive: all other assays above

C[C@]12CC[C@@H]3c4ccc(O)cc4CC[C@H]3[C@@H]1CCC2=O
not listed: [11] | [12] | [13] | CD69, CD69 (gene 969) | [14] | [15] | [16]
inactive: all other assays above

Cc1ccc(C(C)C)cc1
not listed: [11] | [12] | [13] | CD69, CD69 (gene 969) | [14] | [15] | [16]
inactive: all other assays above

C[C@]12CC[C@@H]3c4ccc(O)cc4CC[C@H]3[C@@H]1CC[C@H]2O
active: [4] 15.4 µM | [9] 12.4 µM | [10] 12.1 µM | [14] 10 µM
inactive: [1] | [2] | CD38, CD38 (gene 952) | CD40, CD40 (gene 958) | CD69, CD69 (gene 969) | [5] | [6] | [7] | [8] | [14]

CN1C(=O)CC[C@H]1c1cccnc1
not listed: [11] | [12] | [13] | CD69, CD69 (gene 969) | [14] | [15] | [16]
inactive: all other assays above

O=C(O)c1ccccc1-n1cc(C(=O)O)c(=O)c2cc(Nc3c(F)cc(F)cc3Cl)c(Cl)cc21
not listed: [11] | [12] | [13] | CD69, CD69 (gene 969) | [14] | [15] | [16]
inactive: all other assays above

Cc1oc2c(NC(=O)c3c(Cl)cccc3Cl)cccc2c1C(C)(C)O
inactive: [2] | [3] | [6] | [8]
active: [1] 4.5 µM | CD38, CD38 (gene 952) 21.3 µM | CD40, CD40 (gene 958) 20.9 µM | [4] 7.57 µM | [5] 7.6 µM | [7] 14.2 µM | [9] 20.6 µM | [10] 25.3 µM | [11] 2.39 µM | [13] 7.44 µM

CCOC(=O)O[C@H](C)OC(=O)c1ccc2c(c1)cc(C(=O)NC1CCN(C(C)C)CC1)n2Cc1cc(-c2ccc(Cl)s2)on1
inactive: [15]
active: [1] 10.9 µM | [2] 10.1 µM | [3] 6.25 µM | CD38, CD38 (gene 952) 7.17 µM | CD40, CD40 (gene 958) 6.99 µM | [4] 7.11 µM | [5] 8.76 µM | [6] 8.05 µM | [7] 2.82 µM | [8] 6.18 µM | [9] 2.37 µM | [10] 6.18 µM | [16] 13.7 µM | [13] 9.45 µM

CC[C@@H]1C[C@H](N(Cc2cc(C(F)(F)F)cc(C(F)(F)F)c2)C(C)=O)c2cc(C(F)(F)F)ccc2N1C(=O)OC(C)C
not listed: [11] | [12] | [13] | CD69, CD69 (gene 969) | [14] | [15] | [16]
inactive: all other assays above
